Assay results reported in PubChem BioAssay AID1159580 (chemical genetic matrix, 2015).
Screen size: about 5,500 compounds; about 2,000 (36%) were called active. Not shown: some 18% with an inconclusive outcome. No stated cut-off is given here; in the data, active means normalized growth mostly below about 0.91 (no sharp cut-off); inconclusive means no clear call, values can overlap the other calls; inactive means mostly above about 0.92. The list shows a part of the results.

Experiment: chemical genetic growth profiling, strain panel (AID 1159580);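 further: tested at 20 µM; growth read once vehicle control cultures reached saturation at 30 °C; 1 = growth at the plate median or of vehicle wells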
Conditions: growth OD

Measured: normalized growth

CC1CCC2(OC1)OC1CC3C4CC[C@H]5C[C@@H](O)CC[C@]5(C)C4CC(=O)[C@]3(C)C1C2C (some centres not stated)
inactive: S. cerevisiae deletion strains, locus YJR075W, strain HOC1, stronger effect = lower value 1.01 | S. cerevisiae deletion strains, locus YKL009W, strain mrt4, stronger effect = lower value 0.965 | S. cerevisiae deletion strains, locus YKL068W, stronger effect = lower value 0.992 | S. cerevisiae deletion strains, locus YKL085W, strain MDH1 (second series), stronger effect = lower value 0.989 | S. cerevisiae deletion strains, locus YKL085W, strain MDH1, stronger effect = lower value 0.989 | S. cerevisiae deletion strains, locus YKL160W, strain elf1, stronger effect = lower value 1.01 | S. cerevisiae deletion strains, locus YKL190W, strain CNB1, stronger effect = lower value 1.01 | S. cerevisiae deletion strains, locus YKR001C, strain vps1, stronger effect = lower value 0.98 | S. cerevisiae deletion strains, locus YKR026C, strain gcn3, stronger effect = lower value 1.02 | S. cerevisiae deletion strains, locus YKR091W, strain srl3, stronger effect = lower value 1.01 | S. cerevisiae deletion strains, locus YLL001W, strain dnm1, stronger effect = lower value 0.987 | S. cerevisiae deletion strains, locus YLL026W, stronger effect = lower value 1.01 | S. cerevisiae deletion strains, locus YLL041C, strain sdh2, stronger effect = lower value 1 | S. cerevisiae deletion strains, locus YLR027C, strain aat2, stronger effect = lower value 1 | S. cerevisiae deletion strains, locus YLR039C, strain RIC1, stronger effect = lower value 0.972 | S. cerevisiae deletion strains, locus YLR058C, strain SHM2, stronger effect = lower value 1.01 | S. cerevisiae deletion strains, locus YLR102C, strain apc9, stronger effect = lower value 0.982 | S. cerevisiae deletion strains, locus YLR113W, strain HOG1, stronger effect = lower value 0.97 | S. cerevisiae deletion strains, locus YLR221C, strain rsa3, stronger effect = lower value 0.994 | S. cerevisiae deletion strains, locus YLR258W, strain gsy2, stronger effect = lower value 0.995 | S. cerevisiae deletion strains, locus YLR262C, strain YPT6 (second series), stronger effect = lower value 0.97 | S. cerevisiae deletion strains, locus YLR262C, strain YPT6, stronger effect = lower value 0.993 | S. cerevisiae deletion strains, locus YLR268W, strain sec22, stronger effect = lower value 0.952 | S. cerevisiae deletion strains, locus YLR320W, strain mms22, stronger effect = lower value 0.975 | S. cerevisiae deletion strains, locus YLR330W, strain CHS5, stronger effect = lower value 1.02 | S. cerevisiae deletion strains, locus YLR342W, strain FKS1 (second series), stronger effect = lower value 1.06 | S. cerevisiae deletion strains, locus YLR342W, strain FKS1, stronger effect = lower value 1 | S. cerevisiae deletion strains, locus YLR357W, strain rsc2, stronger effect = lower value 0.992 | S. cerevisiae deletion strains, locus YLR370C, strain arc18, stronger effect = lower value 1.02 | S. cerevisiae deletion strains, locus YLR371W, strain rom2, stronger effect = lower value 0.976 | S. cerevisiae deletion strains, locus YLR384C, strain iki3, stronger effect = lower value 1.02 | S. cerevisiae deletion strains, locus YLR418C, strain cdc73, stronger effect = lower value 0.934 | S. cerevisiae deletion strains, locus YML016C, strain PPZ1, stronger effect = lower value 1.01 | S. cerevisiae deletion strains, locus YML032C, strain rad52, stronger effect = lower value 0.965 | S. cerevisiae deletion strains, locus YML120C, strain ndi1, stronger effect = lower value 1 | S. cerevisiae deletion strains, locus YML124C, strain tub3, stronger effect = lower value 0.981 | S. cerevisiae deletion strains, locus YMR058W, strain fet3, stronger effect = lower value 1.03 | S. cerevisiae deletion strains, locus YMR078C, strain ctf18, stronger effect = lower value 1.01 | S. cerevisiae deletion strains, locus YMR125W, strain sto1, stronger effect = lower value 1.04 | S. cerevisiae deletion strains, locus YMR129W, stronger effect = lower value 1.03 | S. cerevisiae deletion strains, locus YMR205C, strain PFK2, stronger effect = lower value 1 | S. cerevisiae deletion strains, locus YMR223W, strain ubp8, stronger effect = lower value 0.999 | S. cerevisiae deletion strains, locus YMR231W, strain pep5, stronger effect = lower value 1.02 | S. cerevisiae deletion strains, locus YMR263W, strain SAP30, stronger effect = lower value 1.01 | S. cerevisiae deletion strains, locus YMR307W, strain GAS1, stronger effect = lower value 1.01 | S. cerevisiae deletion strains, locus YNL067W, strain RPL9B, stronger effect = lower value 0.991 | S. cerevisiae deletion strains, locus YNL071W, strain lat1, stronger effect = lower value 1.02 | S. cerevisiae deletion strains, locus YNL128W, strain TEP1, stronger effect = lower value 1.01 | S. cerevisiae deletion strains, locus YNL153C, strain GIM3, stronger effect = lower value 0.992 | S. cerevisiae deletion strains, locus YNL183C, strain NPR1, stronger effect = lower value 0.943 | S. cerevisiae deletion strains, locus YNL209W, strain ssb2, stronger effect = lower value 1.01 | S. cerevisiae deletion strains, locus YNL233W, strain BNI4, stronger effect = lower value 0.998 | S. cerevisiae deletion strains, locus YNL248C, strain rpa49, stronger effect = lower value 1.02 | S. cerevisiae deletion strains, locus YNL250W, strain rad50, stronger effect = lower value 0.98 | S. cerevisiae deletion strains, locus YNL271C, strain bni1, stronger effect = lower value 0.979 | S. cerevisiae deletion strains, locus YNL298W, strain CLA4, stronger effect = lower value 0.983 | S. cerevisiae deletion strains, locus YNL307C, strain MCK1, stronger effect = lower value 0.982 | S. cerevisiae deletion strains, locus YNL322C, strain KRE1 (second series), stronger effect = lower value 1.01 | S. cerevisiae deletion strains, locus YNL322C, strain KRE1, stronger effect = lower value 1.01 | S. cerevisiae deletion strains, locus YNR049C, strain mso1, stronger effect = lower value 1 | S. cerevisiae deletion strains, locus YNR052C, strain pop2, stronger effect = lower value 0.982 | S. cerevisiae deletion strains, locus YOL006C, strain TOP1, stronger effect = lower value 1.01 | S. cerevisiae deletion strains, locus YOL012C, strain htz1 0.834 | S. cerevisiae deletion strains, locus YOL147C, strain pex11, stronger effect = lower value 0.993 | S. cerevisiae deletion strains, locus YOR001W, strain rrp6, stronger effect = lower value 0.983 | S. cerevisiae deletion strains, locus YOR061W, strain CKA2, stronger effect = lower value 1.01 | S. cerevisiae deletion strains, locus YOR069W, strain VPS5, stronger effect = lower value 1.01 | S. cerevisiae deletion strains, locus YOR070C, strain gyp1, stronger effect = lower value 1.01 | S. cerevisiae deletion strains, locus YOR080W, strain dia2, stronger effect = lower value 1.04 | S. cerevisiae deletion strains, locus YOR083W, strain WHI5, stronger effect = lower value 0.957 | S. cerevisiae deletion strains, locus YOR106W, strain vam3, stronger effect = lower value 1.02 | S. cerevisiae deletion strains, locus YOR136W, strain idh2, stronger effect = lower value 0.995 | S. cerevisiae deletion strains, locus YOR144C, strain elg1, stronger effect = lower value 0.989 | S. cerevisiae deletion strains, locus YOR184W, strain ser1, stronger effect = lower value 0.96 | S. cerevisiae deletion strains, locus YOR231W, strain MKK1, stronger effect = lower value 0.963 | S. cerevisiae deletion strains, locus YOR265W, strain rbl2, stronger effect = lower value 1.01 | S. cerevisiae deletion strains, locus YOR270C, strain vph1, stronger effect = lower value 1.02 | S. cerevisiae deletion strains, locus YOR290C, strain snf2, stronger effect = lower value 1.03 | S. cerevisiae deletion strains, locus YOR316C, strain cot1, stronger effect = lower value 0.991 | S. cerevisiae deletion strains, locus YPL051W, strain arl3, stronger effect = lower value 1.02 | S. cerevisiae deletion strains, locus YPL055C, strain LGE1, stronger effect = lower value 1.02 | S. cerevisiae deletion strains, locus YPL078C, strain atp4, stronger effect = lower value 1.06 | S. cerevisiae deletion strains, locus YPL106C, strain sse1, stronger effect = lower value 1.02 | S. cerevisiae deletion strains, locus YPL240C, strain hsp82, stronger effect = lower value 1.01 | S. cerevisiae deletion strains, locus YPL241C, strain CIN2, stronger effect = lower value 1.01 | S. cerevisiae deletion strains, locus YPL256C, strain CLN2, stronger effect = lower value 0.963 | S. cerevisiae deletion strains, locus YPR119W, strain clb2, stronger effect = lower value 0.989 | S. cerevisiae deletion strains, locus YPR141C, strain kar3, stronger effect = lower value 0.986 | S. cerevisiae deletion strains, locus YPR163C, strain tif3, stronger effect = lower value 0.98 | S. cerevisiae deletion strains, locus YPR167C, strain met16, stronger effect = lower value 0.99 | S. cerevisiae deletion strains, strain wtn01, stronger effect = lower value 0.96 | S. cerevisiae strains, strain wild type, stronger effect = lower value 1.01
